The source of these data is PubChem BioAssay (NCI).

About 83,000 compounds went through this panel and 20% of them were active in at least one assay; those are over-represented in the sample as a whole.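 48-hour exposure, single concentration, 96-well plates; percent growth endpoint where 0 means no net growth. Active: below 10.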 A number with no mark means an inactive call. The source made the active and inactive calls.

Test systems include SR leukemia; RPMI-8226 leukemia; OVCAR-8 ovarian; OVCAR-5 ovarian; OVCAR-4 ovarian; SK-OV-3 ovarian; IGROV1 ovarian; HS 578T breast; NCI/ADR-RES ovarian.
Holding throughout (assay): NCI-60 one-dose screen, 48 h (100 = growth as untreated, 0 = no growth, -100 = all killed)
What all share (conditions): 10 µM unless noted

As for `CCCCSC1=C(Cl)CN(c2ccccc2)C1=O`, the growth with SR leukemia is 71.5%; in the experiment with RPMI-8226 leukemia, 78%; in the experiment with OVCAR-8 ovarian, 102%; in the experiment on OVCAR-5 ovarian, 98.8%; in the experiment on OVCAR-4 ovarian, 107%; in the experiment on SK-OV-3 ovarian it was 105%. Further, the growth with IGROV1 ovarian was 106%; in the experiment on HS 578T breast it was 98.6%; in the experiment on NCI/ADR-RES ovarian, 103%.

`O=C1Nc2ccc(F)cc2/C1=C\C(=O)c1ccc(NS(=O)(=O)c2ccccc2)cc1`: the growth in the experiment with SR leukemia is 9.42% (active); in the experiment with RPMI-8226 leukemia, 67.6%; in the experiment with OVCAR-8 ovarian, 91.1%; with OVCAR-5 ovarian, 107%; in the experiment on OVCAR-4 ovarian, 93.2%; in the experiment on SK-OV-3 ovarian, 112%. The growth with IGROV1 ovarian was 87.2%; in the experiment with HS 578T breast, 110%; in the experiment with NCI/ADR-RES ovarian, 96.7%.

For `CC(=O)N1N=C(c2cc3ccccc3oc2=O)CC1c1cn(-c2ccccc2)nc1-c1ccc(C)cc1` (stereo unspecified), the growth in the experiment with SR leukemia is 101%; in the experiment on RPMI-8226 leukemia it was 102%; in the experiment with OVCAR-8 ovarian, 97.3%; with OVCAR-5 ovarian it was 94.1%; with OVCAR-4 ovarian, 94.4%; in the experiment on SK-OV-3 ovarian it was 95.2%. Further, the growth in the experiment with IGROV1 ovarian is 108%; with HS 578T breast it was 93.7%; with NCI/ADR-RES ovarian it was 96.1%.

With `CN(C)c1cccc2c(S(=O)(=O)Nc3cccc(-c4csc(NC(=O)CCCCCN5CCN(CCO)CC5)n4)c3)cccc12`, the growth with SR leukemia is -9.78% (active); in the experiment with RPMI-8226 leukemia, 47.2%; with OVCAR-8 ovarian, 89%; in the experiment on OVCAR-5 ovarian it was 88.7%; in the experiment on OVCAR-4 ovarian it was 92.4%; in the experiment on SK-OV-3 ovarian, 107%. Also, the growth was 86.1% with IGROV1 ovarian, 85.1% in the experiment with HS 578T breast and 103% in the experiment on NCI/ADR-RES ovarian.

As for `Cc1ccc(S(=O)(=O)c2nc(-c3ccc(F)cc3)oc2S(C)(=O)=O)cc1`, the growth is 8.12% (active) in the experiment on SR leukemia; 31.7% in the experiment on RPMI-8226 leukemia; 86.9% in the experiment with OVCAR-8 ovarian; 95.2% with OVCAR-5 ovarian; 92.1% with OVCAR-4 ovarian; 100% in the experiment on SK-OV-3 ovarian. The growth with IGROV1 ovarian is 45.2%; in the experiment with HS 578T breast it was 90.6%; in the experiment on NCI/ADR-RES ovarian, 92%.

With `COCCOc1ccc2ncc(C#Cc3cncc(C(=O)Nc4ccc(CN5CCN(C)CC5)c(C(F)(F)F)c4)c3)n2n1`, the growth is 0.746% (active) in the experiment on SR leukemia; 23.4% in the experiment on RPMI-8226 leukemia; 24.4% in the experiment on OVCAR-8 ovarian; 21.8% in the experiment with OVCAR-5 ovarian; 43.2% with OVCAR-4 ovarian; 24% in the experiment with SK-OV-3 ovarian. The results for the growth in the experiment on IGROV1 ovarian, with HS 578T breast and in the experiment on NCI/ADR-RES ovarian were 9.76% (active), -13.3% (active) and 3.81% (active), respectively.

For `CCN(CC)c1ccc(/C=N/NC(=O)c2ccc(S(N)(=O)=O)cc2)c(O)c1`, the growth with SR leukemia is 10.5%; in the experiment on RPMI-8226 leukemia, 38.3%; in the experiment with OVCAR-8 ovarian it was 13.1%; in the experiment with OVCAR-5 ovarian, 50%; with OVCAR-4 ovarian it was 32.6%; with SK-OV-3 ovarian, 32.2%. For the same compound, the growth with IGROV1 ovarian is 17.6%; in the experiment with HS 578T breast, 54.3%; in the experiment on NCI/ADR-RES ovarian, 18%.

For the compound `COc1ccc([C@@H]2C(=O)N(c3cc(OC)c(OC)c(OC)c3)[C@H]2c2ccc(OC)c(O)c2)cc1`, the growth is 20% with SR leukemia; 13.1% in the experiment on RPMI-8226 leukemia; 10.6% with OVCAR-8 ovarian; 32.4% in the experiment with OVCAR-5 ovarian; 58.9% in the experiment on OVCAR-4 ovarian; 30.3% in the experiment with SK-OV-3 ovarian. Moreover, the growth in the experiment on IGROV1 ovarian was 22.5%; with HS 578T breast it was 14.9%; with NCI/ADR-RES ovarian, 13.6%.

With `COc1ccc(-c2nc(C#N)c(N3CCC(S(=O)(=O)N4CCOCC4)CC3)o2)cc1`, the growth is 83.8% in the experiment with SR leukemia; 101% with RPMI-8226 leukemia; 106% in the experiment with OVCAR-8 ovarian; 97.1% in the experiment on OVCAR-5 ovarian; 97.8% in the experiment on OVCAR-4 ovarian; 107% in the experiment on SK-OV-3 ovarian. For the same compound, the growth was 93% in the experiment with IGROV1 ovarian, 102% with HS 578T breast and 97.2% with NCI/ADR-RES ovarian.

On to `COc1cc(OC)cc(-c2cc(-c3c[nH]c4ccccc34)nc(-c3c[nH]c4ccccc34)c2C#N)c1`, for which the growth in the experiment on SR leukemia was 81.3%; in the experiment with RPMI-8226 leukemia, 99%; in the experiment with OVCAR-8 ovarian it was 102%; in the experiment on OVCAR-5 ovarian it was 109%; in the experiment with OVCAR-4 ovarian, 102%; with SK-OV-3 ovarian, 99.9%. The growth in the experiment on IGROV1 ovarian is 93.7%; with HS 578T breast, 102%; with NCI/ADR-RES ovarian, 97.1%.

As for `O=C(COc1ccc(/C=C2\C(=O)Nc3cc(Cl)ccc32)cc1)Nc1ccc(Cl)cc1`, the growth in the experiment on SR leukemia is 54.8%; in the experiment with RPMI-8226 leukemia, 60.4%; in the experiment with OVCAR-8 ovarian it was 63.4%; with OVCAR-5 ovarian it was 67.7%; in the experiment with OVCAR-4 ovarian, 66.5%; with SK-OV-3 ovarian, 87.1%. Moreover, the growth was 73.3% in the experiment on IGROV1 ovarian, 79.1% in the experiment with HS 578T breast and 66.8% with NCI/ADR-RES ovarian.

As to `CCCCCCCCCCCC(=O)NC(C)(C)C(=O)N1CCCC1C(=O)NC(C)(C)C(=O)NC(C)(C)C(=O)N1CCCC1C(=O)NC(C)(C)C(=O)NC(C)(C)C(=O)N1CCCC1C(=O)NC(C)C(=O)NCCC(=O)NC(C)C(=O)NC(C)(C)C(=O)NC(C)(C)C(=O)NC(C)(C)C(=O)NCCC(=O)NC(C)(C)C(=O)NC(C)(C)C(=O)NC(C)(C)C(=O)NC(C)C(=O)NCCC(=O)O` (stereo unspecified), the growth with SR leukemia was -61.5% (active); in the experiment on RPMI-8226 leukemia, -54.4% (active); in the experiment on OVCAR-8 ovarian, -93.4% (active); in the experiment with OVCAR-5 ovarian, -95.4% (active); in the experiment on OVCAR-4 ovarian, -94.5% (active); in the experiment with SK-OV-3 ovarian it was -96.9% (active). Besides, the growth was -93.8% (active) with IGROV1 ovarian, -69.8% (active) in the experiment on HS 578T breast and -80.9% (active) in the experiment with NCI/ADR-RES ovarian.

Turning to `CCCc1[nH]c(-c2cc(N)ccc2Cl)c2c1C(=O)CCCC2`, the growth in the experiment with SR leukemia was 85.8%; in the experiment with RPMI-8226 leukemia, 89.7%; in the experiment with OVCAR-8 ovarian, 96.4%; in the experiment with OVCAR-5 ovarian, 94.7%; with OVCAR-4 ovarian, 95.9%; in the experiment with SK-OV-3 ovarian, 103%. Also, the growth with IGROV1 ovarian is 91.6%; with HS 578T breast, 89.9%; with NCI/ADR-RES ovarian, 95.2%.

As to `O=C1Nc2ccccc2/C1=C/c1ccc(OCC(=O)c2ccccc2)cc1`, the growth in the experiment on SR leukemia was 101%; with RPMI-8226 leukemia, 95%; in the experiment with OVCAR-8 ovarian, 94.8%; in the experiment on OVCAR-5 ovarian, 102%; in the experiment with OVCAR-4 ovarian, 96.5%; in the experiment on SK-OV-3 ovarian, 102%. The results for the growth with IGROV1 ovarian, in the experiment with HS 578T breast and in the experiment with NCI/ADR-RES ovarian were 102%, 93.9% and 98.2%, respectively.

Turning to `C#Cc1nc(/C=C/C(=O)NO)cs1`, the growth was -42.9% (active) in the experiment with SR leukemia; -6.82% (active) in the experiment with RPMI-8226 leukemia; 21% in the experiment on OVCAR-8 ovarian; 42.3% in the experiment with OVCAR-5 ovarian; -24.9% (active) with OVCAR-4 ovarian; 95.6% in the experiment with SK-OV-3 ovarian. The growth in the experiment on IGROV1 ovarian was -71.5% (active); in the experiment with HS 578T breast it was 56%; with NCI/ADR-RES ovarian, -6.26% (active).

For `O=C(N/N=C\c1ccc(F)cc1)c1ccc2nc(-c3ccc(Br)cc3)[nH]c2c1`, the growth in the experiment on SR leukemia was 41.3%; with RPMI-8226 leukemia, 63.5%; in the experiment on OVCAR-8 ovarian it was 27.4%; in the experiment on OVCAR-5 ovarian, 63.3%; in the experiment on OVCAR-4 ovarian, 12.5%; with SK-OV-3 ovarian, 90.9%. Moreover, the growth in the experiment with IGROV1 ovarian was 3.87% (active); in the experiment on HS 578T breast, 36.1%; in the experiment with NCI/ADR-RES ovarian, 68.2%.

For `COc1cc(/C=N\NC(=O)c2ccc3nc(-c4ccc(Br)cc4)[nH]c3c2)cc(OC)c1OC`, the growth in the experiment on SR leukemia is 37.9%; in the experiment on RPMI-8226 leukemia it was 10.7%; in the experiment with OVCAR-8 ovarian it was 45.6%; with OVCAR-5 ovarian, 119%; in the experiment with OVCAR-4 ovarian it was 74.1%; with SK-OV-3 ovarian, 68.3%. The growth in the experiment with IGROV1 ovarian is 57.9%; with HS 578T breast, 38%; with NCI/ADR-RES ovarian, 95.9%.

Consider `O=C1[C@H]2Cc3c([nH]c4ccccc34)[C@H](c3ccc(Cl)cc3)N2C(=O)CN1C1CCN(CC2CCCCC2)CC1`, for which the growth was -5.73% (active) in the experiment on SR leukemia; 23.4% in the experiment on RPMI-8226 leukemia; 74.9% with OVCAR-8 ovarian; 96.1% in the experiment with OVCAR-5 ovarian; 72.7% with OVCAR-4 ovarian; 93.8% with SK-OV-3 ovarian. Further, the values for the growth in the experiment on IGROV1 ovarian, in the experiment on HS 578T breast and in the experiment with NCI/ADR-RES ovarian were 72.2%, 74.4% and 68.5%, respectively.

Take `CN1CCN(Cc2ccc(NC(=O)c3cncc(C#Cc4cnc5ccc(OCCCS(C)(=O)=O)nn45)c3)cc2C(F)(F)F)CC1`: the growth with SR leukemia is 3.03% (active); in the experiment with RPMI-8226 leukemia, -3.99% (active); in the experiment with OVCAR-8 ovarian, -20.5% (active); with OVCAR-5 ovarian, 3.1% (active); in the experiment with OVCAR-4 ovarian it was -29.7% (active); with SK-OV-3 ovarian, -10.9% (active). Moreover, the figures for the growth with IGROV1 ovarian, in the experiment with HS 578T breast and in the experiment with NCI/ADR-RES ovarian were -13.9% (active), -24.1% (active) and 75%, respectively.
